Data reported in the supplement of paper PMC4840960.
± gives the standard deviation of the averaged measurements.

Tests used:
[1] = tested on: E18 rat cortical neuron-glia co-culture; test: fiber score / MBP score (myelination specific beyond OL differentiation) (ratio); higher = more myelination-specific MBP alignment; settings: treatment time: 8 days (DIV5-DIV13)
Summary of the method: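 Library compounds were applied at 1 or 5 µM in myelination medium, DIV5 to DIV13, to primary E18 rat cortical co-cultures grown at 20,000 cells/well in 96-well plates. After 4 % paraformaldehyde fixation and MBP/Olig2/DAPI immunostaining, four 10X fields per well in duplicate wells were scored. Each value is continuous MBP fiber length per Olig2+ nucleus divided by thresholded MBP area × intensity per Olig2+ nucleus.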

[2] = tested on: E18 rat cortical neuron-glia co-culture; test: myelination (MBP fiber length per Olig2+ nucleus), % of 1 µM DAPT response (DMSO = 0) (% of DAPT); higher = more myelination, active = 50 or more; settings: treatment time: 8 days (DIV5-DIV13)
Summary of the method: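 Library compounds at 1 or 5 µM in myelination medium were applied from DIV5 to DIV13 to papain-dissociated E18 rat cortical co-cultures seeded at 20,000 cells/well on poly-d-lysine/laminin 96-well plates. Fixed cells (4 % paraformaldehyde) were immunostained for MBP and Olig2 with DAPI, and four 10X fields were analysed in each duplicate well. Continuous straight MBP fiber length per Olig2+ nucleus was set to 0 for 0.1 % DMSO and to 100 for a 1 µM positive control.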

SMILES	fiber score / MBP score ([1]; 1 µM)	fiber score / MBP score ([1]; 5 µM)	myelination ([2]; 1 µM)	myelination ([2]; 5 µM)
Cn1nnc2c(C(N)=O)ncn2c1=O [Temozolomide]	0.532	0.773	-29.3 (inactive)	-12.8 (inactive)
COc1cc(C)c(/C=C/C(C)=C/C=C/C(C)=C/C(=O)O)c(C)c1C [Acitretin]	1.04	1.45	0.3 (inactive)	12 (inactive)
COc1cc(Cc2cnc(N)nc2N)cc(OC)c1OC [Trimethoprim]	0.828	1.18	-9.76 (inactive)	5.27 (inactive)
CC(C(=O)O)c1cccc(C(=O)c2ccccc2)c1 (centres undefined) [Ketoprofen]	0.813	0.972	-5.15 (inactive)	-3.55 (inactive)
CC1COc2c(N3CCN(C)CC3)c(F)cc3c(=O)c(C(=O)O)cn1c23 (centres undefined) [Ofloxacin]	0.775 ± 0.041	0.784 ± 0.19	-16.9 (inactive)	-17 (inactive)
NC12CC3CC(CC(C3)C1)C2 [Amantadine]	0.736	0.883	-4.46 (inactive)	0.678 (inactive)
CNNCc1ccc(C(=O)NC(C)C)cc1 [Procarbazine]	0.937	1.09	-6.44 (inactive)	-0.797 (inactive)
NNC(=O)c1ccncc1 [Isoniazid]	0.85	0.914	-1.03 (inactive)	0.697 (inactive)
CNCCCC12CCC(c3ccccc31)c1ccccc12 [Maprotiline]	0.656	0.581	-27.8 (inactive)	-25.1 (inactive)
CNCCCN1c2ccccc2CCc2ccccc21 [Desipramine]	0.74	0.549	-14.9 (inactive)	-13.3 (inactive)
Clc1ccc2c(c1)C(N1CCNCC1)=Nc1ccccc1O2 [Amoxapine]	1.09	0.185	0.685 (inactive)	-23.6 (inactive)
CC(C)(C(=O)O)c1ccc(C(O)CCCN2CCC(C(O)(c3ccccc3)c3ccccc3)CC2)cc1 (centres undefined) [Fexofenadine]	0.774	0.82	0.24 (inactive)	0.141 (inactive)
NCCc1ccc(O)c(O)c1 [Dopamine]	1.28	1.06	5.4 (inactive)	0.308 (inactive)
CO[C@H]1/C=C/O[C@@]2(C)Oc3c(C)c(O)c4c(O)c(c(/C=N/N5CCN(C6CCCC6)CC5)c(O)c4c3C2=O)NC(=O)/C(C)=C\C=C\[C@H](C)[C@H](O)[C@@H](C)[C@@H](O)[C@@H](C)[C@H](OC(C)=O)[C@@H]1C [Rifapentine]	0.893 ± 0.081	1.12 ± 0.52	2.99 (inactive)	21 (inactive)
CN1CCCC(n2nc(Cc3ccc(Cl)cc3)c3ccccc3c2=O)CC1 (centres undefined) [Azelastine]	0.861	0.855	-2.34 (inactive)	-2.84 (inactive)
Nc1ccc(O)c(C(=O)O)c1 [Mesalamine]	0.748	0.63	-20.4 (inactive)	-28.3 (inactive)
O=C(CCNNC(=O)c1ccncc1)NCc1ccccc1 [Nialamide]	0.859	0.524	-5.76 (inactive)	-19 (inactive)
CC[C@H](C)C(=O)O[C@H]1C[C@H](O)C=C2C=C[C@H](C)[C@H](CC[C@@H](O)C[C@@H](O)CC(=O)O)[C@H]21 [Pravastatin]	0.899	0.809	2.73 (inactive)	-17.4 (inactive)
COc1ccccc1OCC(O)CN1CCN(CC(=O)Nc2c(C)cccc2C)CC1 (centres undefined) [Ranolazine]	0.877	0.697	-13.7 (inactive)	-22.5 (inactive)
COC(=O)C1=C(C)NC(C)=C(C(=O)OCCN(C)Cc2ccccc2)C1c1cccc([N+](=O)[O-])c1 (centres undefined) [Nicardipine]	0.629	0.824	-8.17 (inactive)	-21.2 (inactive)
CC(C(=O)O)c1ccc(-c2ccccc2)c(F)c1 (centres undefined) [Flurbiprofen]	0.667 ± 0.24	0.793 ± 0.03	-16.8 (inactive)	-13.6 (inactive)
Cc1ccc(N(CC2=NCCN2)c2cccc(O)c2)cc1 [Phentolamine]	0.701	0.56	-21.8 (inactive)	-26.1 (inactive)
O=c1c(O[C@@H]2O[C@H](CO)[C@@H](O)[C@H](O)[C@H]2O)c(-c2ccc(O)c(O)c2)oc2cc(O)cc(O)c12 [Isoquercitrin]	1.09	0.826	1.55 (inactive)	-11.7 (inactive)
CN(C)CCC(c1ccc(Br)cc1)c1ccccn1 (centres undefined) [Brompheniramine]	0.611	0.693	-14.9 (inactive)	-12.4 (inactive)
CCN(Cc1ccncc1)C(=O)C(CO)c1ccccc1 (centres undefined) [Tropicamide]	0.511	0.747	-22.3 (inactive)	-16.2 (inactive)
CC(C)(S)[C@@H](N)C(=O)O [Penicillamine]	0.988	0.926	-2.14 (inactive)	-5.65 (inactive)
